Test results published in PubChem BioAssay (NCI).
“And” between values parts separate entries of the source, which are not always exact repeats. Equal entries are not always repeated. The panel holds about 83,000 compounds, 20% with a hit somewhere; the sample as a whole holds those more often.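 Plates (96-well) were seeded with cells, treated with compound at one concentration, and incubated for 48 hours before percent growth was determined.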 A number with no mark means an inactive call. The source made the active and inactive calls. The calls were made as follows: active = growth percent below 10; inactive = the rest.

How the values were obtained:
Test in all cases: NCI-60 one-dose screen, 48 h (100 = growth as untreated, 0 = no growth, -100 = all killed)
Conditions in all cases: 10 µM unless noted
[1] = tested on: SR leukemia
[2] = tested on: RPMI-8226 leukemia
[3] = tested on: OVCAR-8 ovarian
[4] = tested on: OVCAR-5 ovarian
[5] = tested on: OVCAR-4 ovarian
[6] = tested on: SK-OV-3 ovarian
[7] = tested on: IGROV1 ovarian
[8] = tested on: OVCAR-3 ovarian
[9] = tested on: HS 578T breast
[10] = tested on: NCI/ADR-RES ovarian

| SMILES | growth [1] | growth [2] | growth [3] | growth [4] | growth [5] | growth [6] | growth [7] | growth [8] | growth [9] | growth [10] |
| --- | --- | --- | --- | --- | --- | --- | --- | --- | --- | --- |
| COc1ccc2nc(NC(=O)c3ccc(N(C)C)cc3)sc2c1 | 42.5% | 31.9% | 75.7% | 93% | 75% | 111% | 99.5% | 94.5% | 95.9% | 52.9% |
| CC1CCc2c(sc3nc(SCC(=O)c4cccc([N+](=O)[O-])c4)n(-c4ccccc4)c(=O)c23)C1 (stereo not given) | 49% | 84.1% | 38.6% | 94.2% | 98% | 98.8% | 74.8% | 111% | 94.7% | 65% |
| Cc1ccc(C(C(=O)NC2CCCCC2)N(Cc2ccccc2Cl)C(=O)c2ccc(CN3CCOCC3)o2)o1 (stereo not given) | 103% | 80.4% | 104% | 99.8% | 96.8% | 112% | 92.5% | 110% | 86% | 87.5% |
| CC(C)CN1C(=O)/C(=C\C(=O)c2cc3ccccc3oc2=O)c2ccccc21 | 34.6% | 85.4% | 97.7% | 111% | 87.3% | 104% | 87.7% | 51.1% | 102% | 95.8% |
| CCc1ccccc1NC(=O)N/C(N)=N/c1nc2ccccc2s1 | 7.38% (active) | 15.7% | -26.6% (active) | 0.307% (active) | 16.7% | 7.32% (active) | 20% | -30.2% (active) | 27.1% | -30.4% (active) |
| CN1C(=O)C2(C(C#N)=C(c3ccc(Cl)cc3)Nc3c2c(-c2ccccc2)nn3-c2ccccc2)c2ccccc21 (stereo not given) | 29.6% | 60.3% | 98.5% | 96% | 96.1% | 99.2% | 98% | 112% | 65.3% | 78.8% |
| Cc1ccc(N=Nc2c(N)nn3c(-c4cc5ccccc5oc4=O)ccnc23)cc1 | 75.7% | 9.76% (active) | 51.4% | 54.6% | 77.9% | 99.9% | 32.4% | 37.4% | 62.6% | 27% |
| CC1=C(C(=O)Nc2ccccc2)C(c2cccc3ccccc23)n2c(nc3ccccc32)N1 (stereo not given) | 72.4% | 76.9% | -0.819% (active) | 76.3% | 42.3% | -2.39% (active) | 68% | 38.6% | -13.9% (active) | 32.2% |
| CCOC(=O)c1ccc(NC(=S)NC(=O)c2cccc(NC(=O)c3ccc(C)cc3)c2)cc1 | 54.5% | 62.4% | 28.9% | 77.3% | 27.8% | 73.5% | 73.6% | 61.4% | 53.4% | 65.9% |
| Cn1cc(-c2cc(N)n3nc(-c4c[nH]c5ccccc45)cc3n2)c2cc(F)ccc21 | 13.1% | 0.774% (active) | -43.2% (active) | 34.4% | 35.3% | 97.9% | 21.2% | 15.8% | 79.5% | 19.1% |
| CN(C)CCCNC(=S)Nc1ccc(/C=C/c2ccc(Cl)cc2)cc1 | -1.02% (active) | 3.25% (active) | -40.8% (active) | -99.6% (active) | -68.2% (active) | -56.9% (active) | -70.4% (active) | 23.6% | 11.7% | -43.6% (active) |
| Cn1cc(-c2cc(N)n3nc(-c4c[nH]c5ccc(Cl)cc45)cc3n2)c2cccnc21 | -26.2% (active) | -17.8% (active) | -76.2% (active) | -82.5% (active) | -42% (active) | -73.5% (active) | -77.7% (active) | -71.3% (active) | -26.2% (active) | -73.8% (active) |
| Cc1ccc(/C=C/C(=O)c2ccc(S(=O)(=O)NCCNc3nc(N(C)C)nc(N4CCOCC4)n3)cc2)cc1 | -36.4% (active) | -15.6% (active) | 88.8% | 97.6% | 91.6% | 90.5% | 102% | 109% | 97.9% | 86.2% |
| Fc1ccc(F)c(CNc2nc(SCCN3CCOCC3)nc3c2cnn3CC(Cl)c2ccc(Br)cc2)c1 (stereo not given) | 0.635% (active) | 2.73% (active) | 31.9% | 63% | 23.2% | 47% | 45.6% | 45.2% | 23.4% | 22.8% |
| COc1ccc2c(c1)C(Sc1ccc(F)cc1)c1c(nc(N)c(C#N)c1N)O2 (stereo not given) | 38% | 71.7% | 90.1% | 122% | 97.8% | 122% | 70.6% | 128% | 85.5% | 95.3% |
| COc1sc(/C=N/NC(=O)c2[nH]c3ccc(Br)cc3c2-c2ccccc2)cc1Cl | 11.1% | 12.7% | -30.4% (active) | -29.3% (active) | 29.9% | 12.1% | -41.1% (active) | 4.74% (active) | 7.66% (active) | -48.7% (active) |
| O=C(Nc1ccc(-c2ccc3c(c2)NC(=O)/C3=C\c2ccc[nH]2)cc1)Nc1cccc(Cl)c1 | 6.39% (active) | 18.2% | -34.5% (active) | -68.3% (active) | 6.87% (active) | 3.23% (active) | -62.2% (active) | 2.44% (active) | 21.9% | -37.9% (active) |
| O=C(NNC(=O)c1ccc(OCc2nc3ccc(Cl)cc3[nH]2)cc1)Nc1ccc(Cl)c(C(F)(F)F)c1 | 50.3% | 35.9% | 19.1% | 76.4% | 80.1% | 92.4% | 69.6% | 51.8% | 57.2% | 95.4% |
| CSc1ccc(OCc2nc3ccccc3n2-c2cccc(NS(C)(=O)=O)c2)cc1 | 82.6% and 89.5% | 93.7% and 91.1% | 99.5% and 88.4% | 130% and 117% | 93.8% and 69.4% | 110% and 83.5% | 95.3% and 82.8% | 118% | 80.9% and 65% | 96.5% and 79.7% |
| Cc1ccc(-c2cc(C(=O)N=Nc3c(O)[nH]c4ccc(F)cc34)c3ccccc3n2)cc1 | 56.8% | 103% | 16.8% | 70% | 1.07% (active) | 94.3% | 52.9% | 95.3% | 32.1% | 3.61% (active) |
| CC1CCc2c(sc3nc(SCC(=O)c4cccc(Br)c4)n(-c4ccccc4)c(=O)c23)C1 (stereo not given) | 22.3% | 58.8% | 19.2% | 47.8% | 30.6% | 58% | 33.7% | 55.7% | 57.7% | 35.2% |
| C=CC[n+]1cccc2c3ccccc3ccc21 | 46.5% | 27.6% | 41.1% | 70.8% | 42% | 77% | 72.5% | 35.9% | 43.7% | 97.2% |
| Cc1ccc(C(=O)Nc2cc(-c3ccccc3)cc(C(F)(F)F)c2)cc1C#Cc1cnc2cccnn12 | 44.8% | 36.9% | 75.3% | 85.3% | 49% | 123% | 93.1% | 95.5% | 85.3% | 63.2% |
| O=C1c2cccc3c(N4CCN(c5ccccc5)CC4)ccc(c23)C(=O)N1c1cccc(-c2nn(-c3ccccc3)cc2-c2nc3ccccc3s2)c1 | 90.9% | 95.9% | 106% | 108% | 99.9% | 97.6% | 73.9% | 98% | 102% | 98.3% |
| O=C(NNC(=S)NCCc1ccccc1)c1ccc(OCc2nc3ccc(Cl)cc3[nH]2)cc1 | 54.2% | 49.1% | 86.2% | 113% | 49.7% | 102% | 80.3% | 68.2% | 81.2% | 93.9% |
